# Bioassay records deposited in PubChem BioAssay by National Center for Advancing Translational Sciences (NCATS).
# Rows were chosen to be rich in hits. Some 1.5% of all compounds tested hit in one or more screens of this group.
# rTrxR1 inhibitor – rat TrxR1 inhibition | recombinant rTrxR1, NADPH fluorescence consumption, selenite substrate | Potency, µM (highest dose often 114 µM), most hits filed as inhibitors | 390,000 tested, 1% active; also: nearly all actives have a fitted effect of over 65% in size
# Target sequence (O89049 whole entry, looked up): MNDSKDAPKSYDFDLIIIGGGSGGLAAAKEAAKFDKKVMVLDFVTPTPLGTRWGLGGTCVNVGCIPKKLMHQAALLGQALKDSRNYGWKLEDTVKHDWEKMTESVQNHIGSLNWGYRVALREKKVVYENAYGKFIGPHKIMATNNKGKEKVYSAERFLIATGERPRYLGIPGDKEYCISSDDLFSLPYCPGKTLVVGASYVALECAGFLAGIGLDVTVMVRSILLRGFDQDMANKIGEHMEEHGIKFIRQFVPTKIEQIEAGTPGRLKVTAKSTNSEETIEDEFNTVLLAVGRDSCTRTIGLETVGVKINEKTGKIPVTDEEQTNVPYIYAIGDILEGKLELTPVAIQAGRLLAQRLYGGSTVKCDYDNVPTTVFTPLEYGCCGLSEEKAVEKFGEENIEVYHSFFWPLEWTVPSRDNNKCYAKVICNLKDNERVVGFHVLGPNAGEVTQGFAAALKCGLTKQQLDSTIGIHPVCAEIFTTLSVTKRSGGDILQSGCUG
#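 Rat TrxR1 (90 nM in the dispensed reagent) was pre-reduced with 400 uM NADPH for 5 min at room temperature, then incubated with compound for 15 min. After 400 uM selenite was added, NADPH fluorescence (Ex 340/Em 450 nm) was followed for 8 min.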
# Eya2 phos inh – Eya2 (human) phosphatase inhibition | Potency, µM (top dose mostly 76.9 µM), most hits filed as inhibitors | O00167 | 330,000 tested, 0.006% active | recombinant Eya2, OMFP fluorescence dephosphorylation (OMFP is methylfluorescein phosphate)
#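 Eya2 (0.2 uM) preincubated 10 min at ambient with compound, then OMFP substrate added at 50 uM; 10 min reaction in 50 mM HEPES pH 7.5, 50 mM NaCl, 5 uM MgCl2, 0.05% BSA, 1 mM DTT. Fluorescence read at Ex 485/Em 525 nm.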
# TrxR1 substrate – rat thioredoxin reductase 1 substrate activity | O89049 | purified TrxR1 substrate turnover, NADPH consumption readout | Potency, µM (top dose mostly 114 µM) | 390,000 tested, 0.01% active; also: nearly all actives have a fitted effect of over 50% in size
#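 Rat TrxR1, dispensed at 90 nM, was prereduced with 400 uM NADPH (final) for 5 min at ~22 deg C, then incubated with compound 15 min before 400 uM selenite. A first-read NADPH fluorescence drop versus no-compound background flagged substrates.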
# Coupling enz – coupling enzyme interference in Giardia aldolase counter-screen; AID 2472; activity change, negative = inhibition, % at 58.2 µM, hits read low; 290,000 tested, 0.67% active; coupling enzyme system counterscreen, AmpLite Red fluorescence; in the data active = activity change below about -30%
#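 First, compound is pin-transferred into glyceraldehyde-3-phosphate coupling-enzyme reagent at 57.5 uM final and held 10 min at RT. Next, substrate, coupling system and AmpLite Red are added. After 20 min RT, fluorescence (525/598 nm) is read.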
# IDH1 R132H inh – inhibitors of human mutant IDH1 R132H; O75874; IDH1-R132H enzyme, NADPH consumption, diaphorase/resazurin fluorescence; Potency, µM (top dose mostly 76.6 µM), actives largely listed as inhibitors; 390,000 tested, 0.093% active; AID 602179; also: nearly all actives have a fitted effect of over 65% in size
#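 IDH1-R132H (0.5 ug/mL) preincubated 30 min with compound, then NADPH (0.016 mM) and alpha-KG (2 mM) added; 80 min at RT, pH 7.5. Remaining NADPH coupled via diaphorase/resazurin to fluorescence (540/590 nm); concentration-response curves normalized to no-enzyme control.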
# Numbers stand for hits; n = inactive; u = inconclusive; x = no result shown; [ ] = another dose, or the depositor's remark. Unless noted, calls follow the shape of the dose curve; as a rule, active = well fitted curve in the direction sought with a large enough effect; inconclusive = small, poorly fitted or top-dose-only effect, or another doubt; inactive = no such curve, though single readings can be large; an effect the other way counts as inactive or inconclusive.
SMILES,rTrxR1 inhibitor,Eya2 phos inh,TrxR1 substrate,Coupling enz,IDH1 R132H inh
Cc1cc2c(cc1C)N[C@]1(C[C@H]3CCCC(=O)N4CC[C@@H](C1)[C@@H]34)C(=Nc1ccccc1C)N2,n,x,n,x,x
N#C[C@@H]1[C@@H]2C(=O)N(c3ccc4c(c3)OCCO4)C(=O)[C@@H]2C2c3ccccc3C=CN21 (some centres undefined),x,n,x,-34,x
CCn1nnnc1Sc1nc(C)nc2scc(-c3ccccc3)c12,n,x,n[0.0914 µM],x,x
O=C(O)CCNc1ccc2c(c1)OCCO2,n,n,n,-41,n
O=C(COC(=O)/C=C/c1ccco1)Nc1cc(S(=O)(=O)N2CCOCC2)ccc1Cl,35µM,n,n,x,n
c1ccc(Cn2c(SCc3nc4ccccc4s3)nnc2-c2ccco2)cc1,10µM,n,n,n,n
O=[N+]([O-])c1ccc(/C=C2\CCC(C3=CCCC3)=C2N2CCOCC2)cc1,40µM,n,n,n,n
C/C(=C\C(=O)c1cccnc1)Nc1ccc(O)cc1,n,n,n,n,n
COC(=O)CCCC1=CC2=C(c3ccccc3)C(=O)C(C)(OC(=O)C3CCCC3)C(=O)C2=CN1CCCOC(C)C (centres undefined),x,x,x,n,x
CN1/C(=C\C=C2/C(=O)Oc3ccccc3C2=O)C(C)(C)c2ccccc21,n,u,n,n,37µM
CC(=O)CSc1nc2cc3c(cc2cc1C#N)OCCO3,n,n,n,-43,n
Cc1cc(C)c2c(c1)NC(C(=O)O)C1CC=CC21 (centres undefined),4µM,n,n,n,n
O=C(On1c(-c2ccccc2)nc2ccccc2c1=O)c1ccco1,5.01µM,x,n,n,n
CCOc1ccc(NC(=O)COC(=O)c2ccccc2OCC(=O)N(C)C)cc1,n,x,n,x,x
Oc1cccc2c(NC(=S)Nc3ccc(SC(F)F)cc3)cccc12,n,n,n,-43.5,n
O=C(NC1CCCC1)C(c1ccc(Cl)cc1)N(Cc1ccc(F)cc1)C(=O)CCl (centres undefined),13µM,n,n,n,n
O=[N+]([O-])CC1(n2nc3ccccc3n2)CCCCC1,n,n,n,x,n
COc1ccccc1-n1c(SCC(=O)O)nc2c(sc(=S)n2-c2ccc(Cl)c(C)c2)c1=O,n,n,n,n,n
CCN(CC)C(=O)COC(=O)c1cc(-c2ccco2)nc2ccccc12,u,n,n,n,n
O=[N+]([O-])c1ccc(C2Nc3cccc4cccc(c34)N2)cc1,35.5µM,n,n,n,n
CCOC(=O)CCc1c(C)c2ccc(O)cc2oc1=O,n,n,n,-39,n
[O-]/C(=C(\C(=S)Nc1cccc2ccccc12)[n+]1ccccc1)c1ccc2c(c1)OCCO2,n,n,n,-46.4,n
COc1ccc(C(C)=O)c2c(O)cccc12,n,n,n,-37.3,n
CCC(=O)OCOc1ccc(/C=C2/CCC(CN(C)C)C2=O)cc1 (centres undefined),1.1µM,x,n,x,n
CC(C)=CCC/C(C)=C/CO/N=C1/C[C@@H](O)[C@@H](O)[C@@H]2[C@@H]3C(=O)N(Cc4ccc5c(c4)OCO5)C(=O)[C@H]3CC[C@H]12,x,x,x,n,x
SMILES,rTrxR1 inhibitor,Eya2 phos inh,TrxR1 substrate,Coupling enz,IDH1 R132H inh
O=c1c(-c2cc(O)c(O)c(O)c2)coc2cc(O)c(O)c(O)c12,x,x,x,-70.8,x
CNC(=O)COC(=O)c1cc(-c2ccco2)nc2ccccc12,10µM,n,n,n,n
C[C@H](NC(=O)Cc1cc(F)cc(F)c1)C(=O)N[C@@H](C(=O)OC(C)(C)C)c1ccccc1,x,x,x,n,x
CCOc1ccc(C=C2SC(=O)N(CCN)C2=O)cc1,x,x,x,n,x
CCCCn1cnc2c(=O)[nH]c(N)nc21,n,x,n,x,x
CCOC(=O)[C@@H](C)N(C(=O)OC(C)(C)C)S(=O)(=O)N(Cc1ccccc1)[C@@H](C(=O)OC)C(C)C,n,x,n,x,x
COc1ccc(N2C(=O)[C@@H]3C(c4cccnc4)=NO[C@@H]3C2=O)cc1,u,n,n,n,n
S=C(NCCCc1cnc[nH]1)NCCCN(Cc1ccc(Cl)cc1)c1ccc(-c2ccccc2)cn1,89µM,x,n,x,x
Cc1cnc2c(C)cccc2c1/C=C/c1ccc(N(C)C)cc1,n,x,n,x,x
COc1cc(C=O)cc(OC)c1[N+](=O)[O-],n,x,n,x,x
Cc1ccc(CNC(=O)CCS(=O)(=O)c2ccc(Br)s2)o1,8.91µM,n,n,n,n
O=C(CCN1CCN(c2ccccc2F)CC1)c1ccc(Br)cc1,0.28µM,n,n,n,n
O=C1CCCc2c1cc(C(=O)Nc1ccc(Br)cn1)c(=O)n2-c1ccccc1,n,n,n,-51.3,n
COc1cc2cncnc2cc1OCCCCC(N)=O,n,x,n,x,x
CC1(C)Cc2nc3oc4c(=S)nc[nH]c4c3cc2CO1,11µM,n,n,n,n
Cc1cccc(NC(=S)N/C(=N/S(=O)(=O)c2ccccc2)c2ccccc2)c1,16µM,n,n,n,n
c1coc(-c2ccc3ncnc(NCc4cccs4)c3c2)c1,x,n,x,x,x
CCc1nnc(NC(=O)[C@@H]2CCCN2C(=O)c2cccs2)s1,n,x,n,x,x
Nc1c(N2CCOCC2)cc(Cl)c2nonc12,n,n,n,-38,n
CNc1cccccc1=S,7.9µM,n,n,n,n
C=CCn1c(SCC(=O)N2CCCC2=O)nc2sc(CC)cc2c1=O,n,n,n,x,n
CCCCCCCCN=C(N)c1ccc(C(=O)OCC2CCCCC2)cc1,x,x,x,n,x
O=C(Nc1cccc(N2C(=O)C=CC2=O)c1)c1cccs1,x,n,x,x,x
NC(N)=NCCC[C@H](N)C(=O)N1CCC[C@H]1C(=O)N1CCC[C@H]1C(=O)NCC(=O)N[C@@H](Cc1ccccc1)C(=O)N[C@@H](CO)C(=O)N1CCC[C@H]1C(=O)N[C@@H](Cc1ccccc1)C(=O)O,x,x,x,n,x
Cc1sc2nnn(CC(=O)N3CCN(C(=O)c4ccco4)CC3)c(=O)c2c1C,u,x,n,x,n
SMILES,rTrxR1 inhibitor,Eya2 phos inh,TrxR1 substrate,Coupling enz,IDH1 R132H inh
CC(=O)OCOC(=O)CNc1ccccc1OCCOc1ccccc1NCC(=O)OCOC(C)=O,x,x,x,n,x
O=C(NC(=S)Nc1ccc(S(=O)(=O)N2CCCCC2)cc1)c1ccccc1,11µM,n,n,n,n
CC(=O)NN1C(=O)/C(=C/c2ccc(Br)o2)SC1=S,25.1µM,n,n,n,n
C/C=C/C=C\C(=O)Nc1cccc(C2=NOC3(C2)C[C@H](C(N)=O)N(C(=O)CC#N)C3)c1 (some centres undefined),22.4µM,n,n,n,n
N#Cc1cc2cc3c(cc2nc1SCC(=O)N1CCCC1)OCCO3,n,n,u,n,n
Fc1ccccc1N=C1NN=C(c2ccccc2)CS1,n,n,n,n,n
O=S(=O)(c1ccccc1F)N1CCN(c2nc(-c3cccs3)nc3ccccc23)CC1,n,x,n,x,x
COC(=O)CSc1ncnc2c1sc1nc(-c3ccco3)c3c(c12)CC(C)(C)OC3,x,n,x,n,x
Cc1cccc(C(=O)NCC(=O)OCC(=O)c2ccc3ccccc3c2)c1,n[0.0914 µM],x,n,x,x
